Source: PubChem BioAssay (National Center for Advancing Translational Sciences (NCATS))
Pf growth 96h = inhibits malaria parasite growth, 96 h; P. falciparum luciferase reporter growth, 96 h; Potency, µM (doses to about 28.7 µM), inactives show top-dose activity change, negative = inhibition, actives largely listed as inhibitors; 320,000 tested, 6.9% active; AID 504834; note: % is set by controls: 0 for no effect and ±100 for the full control effect
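Compounds incubated with erythrocytes infected by luciferase-expressing P. falciparum (2% hematocrit, 0.05% parasitemia final) for 96 hours, 37 C in 5% CO2. Growth inhibition scored as decreased luciferase luminescence.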
Pf growth 48h = inhibits P. falciparum growth in the first generation, 48 h; P. falciparum luciferase growth in erythrocytes, 48 h; 310,000 tested, 5.9% active; Potency, µM (series often up to 28.7 µM), without a hit: at the top dose activity change, negative = inhibition, most hits filed as inhibitors; note: % is set by controls: 0 for no effect and ±100 for the full control effect
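Here the parasites carry a stable luciferase gene and grow inside erythrocytes in Albumax-based RPMI medium with compound for one erythrocytic cycle. Activity is scored as loss of luminescent signal.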
AmpC inh detg = AmpC beta-lactamase inhibition with detergent present; 370,000 tested, 0.041% active; AmpC hydrolysis of nitrocefin, absorbance 480 nm, 0.01% Triton; P00811; AID 485294; Potency, µM (highest dose often 114 µM), for the others: at the highest dose activity change, negative = inhibition, actives largely listed as inhibitors;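 note: 0% = no-compound wells and -100% = no-enzyme wells; nearly all actives have a fitted effect of over 25% in size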
Target sequence (P00811 whole entry, looked up): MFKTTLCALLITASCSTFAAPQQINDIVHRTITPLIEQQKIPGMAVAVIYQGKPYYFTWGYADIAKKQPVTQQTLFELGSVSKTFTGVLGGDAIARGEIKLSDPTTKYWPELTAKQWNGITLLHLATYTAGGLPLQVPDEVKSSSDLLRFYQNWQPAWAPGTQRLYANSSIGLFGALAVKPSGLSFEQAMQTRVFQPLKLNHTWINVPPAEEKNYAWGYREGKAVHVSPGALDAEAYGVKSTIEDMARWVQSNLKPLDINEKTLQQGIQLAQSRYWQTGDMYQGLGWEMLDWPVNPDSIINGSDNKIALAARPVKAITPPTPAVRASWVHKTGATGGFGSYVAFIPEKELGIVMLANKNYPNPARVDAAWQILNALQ
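AmpC (5.3 nM in the dispensed reagent) in 20 mM phosphate pH 7.0 with 0.01% (detergent screen) or 0.0001% Triton X-100 was preincubated with compounds for 15 min at room temperature. Nitrocefin was then added from an 800 uM solution, and hydrolysis was followed at 480 nm.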
SARS PLP yeast = blocks SARS-CoV papain-like protease in a yeast assay | Potency, µM (highest dose often 32.9 µM), for inactives: at the highest dose activity, positive = growth rescue, most hits filed as activators | S. cerevisiae expressing SARS-CoV PLpro, growth rescue | 330,000 tested, 0.19% active; calls by dose curve; note: 0% is about no effect; nearly all actives have a fitted effect of over 55% in size
AmpC no deterg = blocks E. coli AmpC beta-lactamase in detergent-free assay; Potency, µM (series often up to 57.1 µM), for inactives: top-dose activity change, negative = inhibition, actives largely listed as inhibitors; AmpC nitrocefin hydrolysis, absorbance 480 nm, 0.0001% Triton; P00811; 330,000 tested, 0.52% active;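 note: plate controls were no compound for no effect and no enzyme for full effect; nearly all actives have a fitted effect of over 20% in size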
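AmpC (5.3 nM in the dispensed reagent) in 20 mM phosphate pH 7.0 with 0.01% (detergent screen) or 0.0001% Triton X-100 was preincubated with compounds for 15 min at room temperature. Nitrocefin was then added from an 800 uM solution, and hydrolysis was followed at 480 nm.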
Sm TGR inh = S. mansoni TGR enzyme inhibition; Q962Y6; purified TGR, DTNB reduction, TNB absorbance 405 nm; Potency, µM (highest dose often 114 µM), without a hit: at the highest dose activity change, negative = inhibition, most hits filed as inhibitors; 360,000 tested, 3% active; AID 485364; note: % is set by controls: 0 for no effect and ±100 for the full control effect; nearly all actives have a fitted effect of over 60% in size
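TGR 20 nM + NADPH 100 uM (dispensed conc.), cpd preinc 15 min RT; start with NADPH (500 uM addition) then DTNB (15 mM addition). Kinetic TNB absorbance, 405 nm filter. Four-parameter Hill fit across titration.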
The depositor's hits bear a star. In the library only some 12% were active in any assay of this set; here they are far more common. Unless noted, calls come from the whole dose curve; as a rule, active = well fitted curve in the direction sought with a large enough effect; inconclusive = small, poorly fitted or top-dose-only effect, or another doubt; inactive = no such curve, though single readings can be large; an effect the other way counts as inactive or inconclusive. Potency is the fitted concentration of half-maximal effect.

Screening Cc1nn(CC(=O)OCC(=O)NC(C)c2ccccc2)c(C)c1[N+](=O)[O-] (stereo unspecified) returned Pf growth 96h 22%, Pf growth 48h 13%, AmpC inh detg -6%, SARS PLP yeast 1%, AmpC no deterg 17% and Sm TGR inh 7%.
CCOC(=O)c1c(C)[nH]c(C)c1S(=O)(=O)N1CCN(c2ccc(Cl)cc2)CC1 was read as AmpC inh detg 7% and Sm TGR inh 1%.
Screening O=C(Nc1ccccc1-c1ccccc1)NC1CC2CCCC(C1)N2Cc1ccc(F)cc1 (stereo unspecified) returned Pf growth 96h 34%, Pf growth 48h 12µM*, AmpC inh detg -2%, SARS PLP yeast 1% and AmpC no deterg 38%.
Screening O=C(NCCCN1CCCC1)c1ccc2c(c1)N(Cc1ccccc1F)C(=O)c1ccccc1S2=O (stereo unspecified) returned Pf growth 96h 1%, Pf growth 48h inconclusive, AmpC inh detg -6%, SARS PLP yeast 22%, AmpC no deterg 146% and Sm TGR inh -7%.
For Cc1ccccc1C1c2[nH]c3ccccc3c2CCN1C(=O)c1ccc(=O)n(C)n1 (stereo unspecified) the results were Pf growth 96h 13µM*, Pf growth 48h inconclusive, AmpC inh detg 8%, SARS PLP yeast 1%, AmpC no deterg 184% and Sm TGR inh -10%.
Screening Cc1ncc(CO)c(/C=N/N=C/c2ccccc2O)c1O returned Pf growth 96h -8%, Pf growth 48h inconclusive, AmpC inh detg 4%, SARS PLP yeast -16%, AmpC no deterg -10% and Sm TGR inh -16%.
`COc1ccc(NC(=O)CSc2ncc3c(n2)-c2ccccc2N(C)S3(=O)=O)cc1Cl` gave AmpC inh detg 1% and Sm TGR inh 10%.
Screening CC(C)n1ncc2c(C(=O)N3CCN(Cc4ccc(Cl)s4)CC3)cc(C3CC3)nc21 returned Pf growth 96h inconclusive, Pf growth 48h 13µM*, AmpC inh detg 2%, SARS PLP yeast -2%, AmpC no deterg 174% and Sm TGR inh -17%.
For CCOc1ccc(N2C(=O)C3CC(C)=C(C)CC3C2=O)c([N+](=O)[O-])c1 (stereo unspecified) the results were Pf growth 96h inconclusive, Pf growth 48h 1%, AmpC inh detg inconclusive, SARS PLP yeast 2%, AmpC no deterg 21% and Sm TGR inh 20µM*.
For O=C(CSc1ccc(-c2cccnc2)nn1)Nc1ccccc1 the results were Pf growth 96h 12µM*, Pf growth 48h 4%, AmpC inh detg -2%, SARS PLP yeast 0%, AmpC no deterg 10% and Sm TGR inh -16%.
`O=C(Cn1ncc(Cl)c(Cl)c1=O)NC1CCS(=O)(=O)C1` (stereo unspecified) gave Pf growth 96h -6%, Pf growth 48h -14%, AmpC inh detg inconclusive, SARS PLP yeast 2%, AmpC no deterg -10% and Sm TGR inh 6.3µM*.
For Cc1ccc(C)c(NC(=O)C2CCCN(S(=O)(=O)c3c(C)nn(C)c3C)C2)c1 (stereo unspecified) the results were Pf growth 96h 2.9µM*, Pf growth 48h -26%, AmpC inh detg -11%, SARS PLP yeast -9%, AmpC no deterg 32% and Sm TGR inh -1%.
Screening O=C(NC1CCCCC1)C(c1ccc2ncccc2c1)N(Cc1ccco1)C(=O)c1ccc2c(c1)OCCO2 (stereo unspecified) returned Pf growth 96h 2.6µM*, Pf growth 48h 5.2µM*, AmpC inh detg -15%, SARS PLP yeast -11%, AmpC no deterg 92% and Sm TGR inh 0%.
For O=C(CN1CCOCC1)Nc1nc(-c2ccc3c(c2)CCN3S(=O)(=O)c2ccccc2)cs1 the results were Pf growth 48h 2.1µM*, AmpC inh detg -7%, SARS PLP yeast 0%, AmpC no deterg 135% and Sm TGR inh 0%.
Screening Cc1ccccc1-c1nc2c(c(SCc3cccc(Cl)c3)n1)Cc1c(CO)cnc(C)c1O2 returned AmpC inh detg -2% and Sm TGR inh -3%.
O=C(CCS(=O)(=O)Cc1ccccc1F)N1CCc2ccccc2C1 was read as Pf growth 96h -4%, Pf growth 48h 3%, AmpC inh detg -7%, SARS PLP yeast -11%, AmpC no deterg -12% and Sm TGR inh -31%.
O=C(NCc1cccs1)C1CCN(C(=O)N2CCOc3ccc(Cl)cc32)CC1 was read as AmpC inh detg 9% and Sm TGR inh 3%.
N#CC(C(=O)c1ccccc1)=C1SCCS1 was read as Pf growth 96h 8%, Pf growth 48h 22%, AmpC inh detg 1%, SARS PLP yeast -1%, AmpC no deterg -23% and Sm TGR inh 17%.
`Cc1onc(-c2ccccc2)c1C(=O)n1nnc2ccccc21` gave Pf growth 96h 51%, Pf growth 48h 17%, AmpC inh detg 7%, SARS PLP yeast 9%, AmpC no deterg -7% and Sm TGR inh 18µM*.
For CN(C)Cc1c(O)c(Cl)cc2c3c(c(=O)oc12)CCCC3 the results were Pf growth 96h -21%, AmpC inh detg inconclusive, SARS PLP yeast 14%, AmpC no deterg -16% and Sm TGR inh inconclusive.
COc1ccc(C2(c3ccc(OC)cc3)NC(=O)N(CC(=O)NC(C)C)C2=O)cc1 was read as Pf growth 96h 9%, Pf growth 48h 23%, AmpC inh detg -13%, SARS PLP yeast 1%, AmpC no deterg 2% and Sm TGR inh 7%.
For Cc1ccccc1NC(=S)NC(=O)c1cncc(Br)c1 the results were Pf growth 96h 14%, Pf growth 48h 3%, AmpC inh detg 1%, SARS PLP yeast 11%, AmpC no deterg -18% and Sm TGR inh 13µM*.
For O=C(Nc1ccc(Cl)c([N+](=O)[O-])c1)Nc1nc2ccccc2s1 the results were Pf growth 96h 10µM*, Pf growth 48h inconclusive, AmpC inh detg -8%, SARS PLP yeast 1%, AmpC no deterg -40% and Sm TGR inh 9%.
`NS(=O)(=O)c1ccc(NC(=O)CCC(=O)O)cc1` gave Pf growth 96h -17% and Pf growth 48h -5%.
`O=C(CCSc1nc(-c2ccco2)cc(C(F)(F)F)n1)NCc1ccccn1` gave Pf growth 96h inconclusive, Pf growth 48h inconclusive, AmpC inh detg 4%, SARS PLP yeast 2%, AmpC no deterg 28% and Sm TGR inh 28µM*.
CN(C(=S)NCCN1CCOCC1)C(c1ccccc1)c1ccccc1 was read as Pf growth 96h -1%, Pf growth 48h -11%, AmpC inh detg 4%, SARS PLP yeast 0%, AmpC no deterg 134% and Sm TGR inh 25%.
